Data reported in PubChem BioAssay.
The source made the active and inactive calls.

Assays:
[1] = E. coli DRC41 culture turbidity changes, primary screen, E. coli filamentation inducer project, strain DRC41, OD650, 48 h (AID 1152);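 also: E. coli MC1000 strain DRC41 lacking acrAB efflux pump and sulA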; settings: E. coli DRC41 (acrAB sulA), higher = more signal, called active from +8 up or from −8 down
[2] = small-molecule binders of probe aLefty1, primary screen, biochemical, small-molecule microarray, 635/667 nm fluorescence (AID 1153); settings: higher = more signal;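 also: score merges spot fluorescence with signal-to-noise ratio from the scanned slide images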
[3] = PSAC antagonists in infected red cells, primary screen, cell-based, P. falciparum Indochina, OD700, 1 h (AID 1154); settings: P. falciparum Indochina infected RBC osmotic lysis, higher = more signal, called active from +8 up or from −8 down
[4] = PSAC antagonists in infected red cells, primary screen, cell-based, P. falciparum Indochina, OD700, 2 h (AID 1155);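 also: lysis reports solute entry through the parasite surface anion channel PSAC; channel blockers reduce lysis of infected cells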; settings: P. falciparum Indochina infected erythrocytes, osmotic lysis OD700; higher = more signal, called active from +8 up or from −8 down
[5] = osmotic lysis modulators in infected erythrocytes, primary screen, PSAC antagonist project, cell-based, P. falciparum Indochina, OD700, 3 h (AID 1156); settings: higher = more signal, called active from +8 up or from −8 down
[6] = PSAC antagonists in infected red cells, primary screen, cell-based, P. falciparum Indochina, OD700, 18 h (AID 1157); settings: P. falciparum Indochina infected erythrocytes, osmotic lysis OD700, 18 h; higher = more signal, called active from +8 up or from −8 down
[7] = modulators of S6 phosphorylation in cells, primary screen, cell-based, A549, cytoblot, luminescence, serum-stimulated (AID 1158); settings: A549 phospho-S6 cytoblot, 5 h, higher = more signal;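 also: serum-stimulated A549 lung adenocarcinoma cells; signal is phosphorylated S6 detected by cytoblot immunostaining with HRP secondary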
[8] = biological target: NADPH oxidase 2 (Homo sapiens) (UniProt P04839); test: NOX2-dependent H2O2 signal modulators, primary screen, NOX inhibitor project, cell-based, HEK293-NOX2, PMA-stimulated, Amplex Red fluorescence (AID 1159); settings: 45 min, higher = more signal, called active from +8 up or from −8 down; also: test concentration not given here
Chain of NADPH oxidase 2 (Homo sapiens) (P04839 whole entry, looked up): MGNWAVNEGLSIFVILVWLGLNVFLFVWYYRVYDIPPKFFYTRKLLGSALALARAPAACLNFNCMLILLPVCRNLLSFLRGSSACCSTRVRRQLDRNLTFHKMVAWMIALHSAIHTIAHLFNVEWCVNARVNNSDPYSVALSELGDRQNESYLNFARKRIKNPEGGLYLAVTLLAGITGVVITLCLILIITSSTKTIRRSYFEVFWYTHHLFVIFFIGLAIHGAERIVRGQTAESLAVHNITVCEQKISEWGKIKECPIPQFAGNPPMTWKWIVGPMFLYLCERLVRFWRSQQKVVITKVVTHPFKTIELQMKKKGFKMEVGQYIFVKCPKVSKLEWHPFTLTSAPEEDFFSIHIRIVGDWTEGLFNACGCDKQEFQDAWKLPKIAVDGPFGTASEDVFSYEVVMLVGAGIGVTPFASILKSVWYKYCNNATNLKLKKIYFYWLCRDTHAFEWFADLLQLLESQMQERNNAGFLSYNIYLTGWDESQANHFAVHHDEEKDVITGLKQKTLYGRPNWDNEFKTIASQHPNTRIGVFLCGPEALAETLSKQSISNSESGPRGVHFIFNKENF

[9] = biological target: NADPH oxidase 4 (Homo sapiens) (UniProt Q9NPH5); test: NOX4-dependent H2O2 signal modulators, primary screen, NOX inhibitor project, cell-based, HEK293-NOX4, tetracycline-induced, Amplex Red fluorescence (AID 1160); settings: 45 min, higher = more signal, called active from +8 up or from −8 down
Chain of NADPH oxidase 4 (Homo sapiens) (Q9NPH5 whole entry, looked up): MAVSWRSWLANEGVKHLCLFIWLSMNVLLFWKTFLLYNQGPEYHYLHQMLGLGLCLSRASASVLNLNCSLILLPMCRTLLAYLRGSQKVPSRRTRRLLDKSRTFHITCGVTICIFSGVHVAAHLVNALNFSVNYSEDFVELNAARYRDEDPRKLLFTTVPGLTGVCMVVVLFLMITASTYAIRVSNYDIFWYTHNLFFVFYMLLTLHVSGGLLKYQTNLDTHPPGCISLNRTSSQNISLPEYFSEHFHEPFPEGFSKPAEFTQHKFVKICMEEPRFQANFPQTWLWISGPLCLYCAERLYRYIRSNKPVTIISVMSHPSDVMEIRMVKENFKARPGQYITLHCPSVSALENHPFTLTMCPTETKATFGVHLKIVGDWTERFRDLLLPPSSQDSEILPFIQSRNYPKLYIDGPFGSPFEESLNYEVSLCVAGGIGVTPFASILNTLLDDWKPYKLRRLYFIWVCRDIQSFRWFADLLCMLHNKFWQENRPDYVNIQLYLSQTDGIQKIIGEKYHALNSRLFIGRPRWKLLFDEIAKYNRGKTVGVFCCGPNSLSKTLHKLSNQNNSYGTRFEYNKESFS

[10] = biological target: NADPH oxidase 5 (Homo sapiens) (UniProt Q96PH1); test: NOX5-dependent H2O2 signal modulators, primary screen, NOX inhibitor project, cell-based, HEK293-NOX5, Amplex Red fluorescence (AID 1161); settings: HEK293-NOX5, ionomycin, 45 min, higher = more signal
Chain of NADPH oxidase 5 (Homo sapiens) (Q96PH1 whole entry, looked up): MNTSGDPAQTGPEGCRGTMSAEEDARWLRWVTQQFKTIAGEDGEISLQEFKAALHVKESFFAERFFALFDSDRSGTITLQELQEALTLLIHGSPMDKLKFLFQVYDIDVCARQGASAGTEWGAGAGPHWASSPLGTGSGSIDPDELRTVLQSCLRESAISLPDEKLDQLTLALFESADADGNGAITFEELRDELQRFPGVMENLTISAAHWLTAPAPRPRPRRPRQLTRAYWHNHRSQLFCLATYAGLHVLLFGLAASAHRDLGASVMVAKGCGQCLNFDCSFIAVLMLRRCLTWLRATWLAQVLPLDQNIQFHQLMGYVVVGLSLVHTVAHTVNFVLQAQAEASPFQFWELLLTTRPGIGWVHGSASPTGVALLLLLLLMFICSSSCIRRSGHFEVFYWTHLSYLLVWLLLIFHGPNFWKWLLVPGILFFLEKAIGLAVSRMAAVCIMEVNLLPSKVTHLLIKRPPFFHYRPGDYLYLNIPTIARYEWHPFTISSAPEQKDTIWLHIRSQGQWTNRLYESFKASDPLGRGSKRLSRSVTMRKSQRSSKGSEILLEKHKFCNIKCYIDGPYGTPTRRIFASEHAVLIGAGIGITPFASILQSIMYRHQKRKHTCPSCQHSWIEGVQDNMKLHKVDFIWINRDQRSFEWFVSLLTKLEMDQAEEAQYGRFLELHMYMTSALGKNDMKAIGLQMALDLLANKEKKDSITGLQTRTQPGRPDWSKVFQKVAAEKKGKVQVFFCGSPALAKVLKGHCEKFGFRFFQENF

[11] = A549 cell viability effects, profiling panel, calcein-AM fluorescence, 48 h, basal (AID 1162); settings: higher = more signal; also: test concentration not given here
[12] = adipocyte viability effects, profiling panel, cell-based, 3T3-L1 adipocytes, calcein-AM fluorescence, 48 h, basal (AID 1163); settings: 3T3-L1 adipocytes viability, higher = more signal; also: test concentration not given here
[13] = HepG2 cell viability effects, profiling panel, calcein-AM fluorescence, 48 h, basal (AID 1164); settings: higher = more signal; also: test concentration not given here
[14] = MM1S cell viability effects, profiling panel, calcein-AM fluorescence, 48 h, basal (AID 1165); settings: higher = more signal;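 also: viability of MM1S multiple myeloma cells under basal unstimulated conditions; test concentration not given here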
[15] = basal RPMI8226 viability, no added stimulus, profiling panel, cell-based, calcein-AM fluorescence, 48 h, PK04 Diversity Set (AID 1166); settings: RPMI8226 myeloma viability, higher = more signal;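 also: cells grown under basal conditions without added stimulus; test concentration not given here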
[16] = basal HepG2 mitochondrial membrane potential changes, profiling panel, cell-based, JC-1 fluorescence, 24 h, 100 nL compound (AID 1167); settings: higher = more signal; also: test concentration not given here
[17] = basal 3T3-L1 adipocyte mitochondrial potential changes, profiling panel, cell-based, JC-1 fluorescence, 3T3-L1 adipocytes, 24 h, 100 nL compound (AID 1168); settings: JC-1 mitochondrial fluorescence, higher = more signal, called active from +8 up or from −8 down; also: test concentration not given here
[18] = basal RPMI8226 mitochondrial membrane potential changes, profiling panel, cell-based, JC-1 fluorescence, 24 h, 100 nL compound (AID 1169); settings: RPMI8226 myeloma, JC-1 mitochondrial potential fluorescence, higher = more signal; also: test concentration not given here
[19] = basal MM1S mitochondrial membrane potential changes, profiling panel, cell-based, JC-1 fluorescence, 24 h, 100 nL compound (AID 1170); settings: higher = more signal; also: test concentration not given here
[20] = A549 lung cancer cell viability effects, profiling panel, resazurin fluorescence, 24 h, PK04 Diversity Set (AID 1171); settings: higher = more signal, called active from +8 up or from −8 down; also: test concentration not given here

Compound | z-score [1] | composite z-score [2] | z-score [3] | z-score [4] | z-score [5] | z-score [6] | z-score [7] | z-score [8] | z-score [9] | z-score [10] | z-score [11] | z-score [12] | z-score [13] | z-score [14] | z-score [15] | z-score [16] | z-score [17] | z-score [18] | z-score [19] | z-score [20]
O=C1O[C@@H](c2ccccc2)[C@@H](c2ccccc2)N2[C@@H](c3ccc(O)cc3)[C@]3(C(=O)Nc4ccc(C#CCCO)cc43)[C@@H](C(=O)N3CCN(c4ncccn4)CC3)[C@H]12 | 1.81 (inactive) | 0.348 | 1.97 (inactive) | 1.01 (inactive) | -0.834 (inactive) | 0.516 (inactive) | -0.138 | 0.941 (inactive) | -0.341 (inactive) | 0.594 | -0.716 | -0.0773 | 0.0219 | 0.441 | 0.1 | -1.95 | -0.252 (inactive) | -0.681 | -0.425 | 0.378 (inactive)
C=CCN1C(=O)[C@]2(CCC(=O)OC(C)(C)C)N=C(c3ccc(OCCCO)cc3)O[C@@H]2c2ccccc21 | 0.736 (inactive) | 0.576 | 34.1 (active) | 32.3 (active) | 2.29 (inactive) | 12.1 (active) | 0.708 | -2.67 (inactive) | 0.56 (inactive) | -0.299 | -0.656 | 1.79 | -1.74 | -3.56 | -4.05 | -1.45 | 4.11 (inactive) | -1.05 | -2.81 | -2.21 (inactive)
[N-]=[N+]=Nc1ccccc1C[C@]1(C(=O)NCC(O)CO)COC(c2ccc(OCCCO)cc2)=N1 (stereo not given in full) | 0.759 (inactive) | 0.0512 | 22.8 (active) | 4.35 (inactive) | 3.57 (inactive) | 1.06 (inactive) | 0.575 | 1.52 (inactive) | 0.179 (inactive) | -1.13 | 0.67 | 1.11 | 0.409 | 0.195 | -0.0237 | 0.244 | -0.257 (inactive) | -0.847 | 0.639 | 0.837 (inactive)
COC(=O)[C@@]1(Cc2ccc(OC)cc2)[C@H]2c3cc(C(=O)N(C)C)n(Cc4ccc(C)o4)c3C[C@H]2CN1C(=O)c1ccccc1 | -0.155 (inactive) | 0.346 | 4.12 (inactive) | 0.057 (inactive) | 1.3 (inactive) | 0.594 (inactive) | 1.5 | -0.351 (inactive) | -0.0809 (inactive) | -3.41 | 0.774 | -0.0339 | 0.81 | -1.92 | -0.744 | 4.47 | -0.263 (inactive) | -0.939 | -3.01 | -0.21 (inactive)
CC(C)N1C(=O)C[C@@](C(=O)NC2CC2)(c2ccc([N+](=O)[O-])cc2)[C@H]1c1ccc(CO)cc1 | 1.3 (inactive) | -0.231 | 2.45 (inactive) | -0.224 (inactive) | 2.85 (inactive) | -0.9 (inactive) | 2.28 | -0.281 (inactive) | -1.89 (inactive) | -1.78 | 0.219 | 1.98 | 1.03 | 0.941 | -1.73 | 0.347 | -0.0995 (inactive) | -0.416 | 0.059 | -0.0786 (inactive)
COC(=O)C(CC#Cc1ccc2c(c1)[C@]1(C(=O)N2)[C@H](c2ccc(O)cc2)N2[C@H](c3ccccc3)[C@H](c3ccccc3)OC(=O)[C@H]2[C@@H]1C(=O)NC[C@H](O)c1ccccc1)C(=O)OC | -0.994 (inactive) | -0.0518 | 1.13 (inactive) | 0.353 (inactive) | -0.876 (inactive) | -0.154 (inactive) | -0.256 | 1.39 (inactive) | 0.318 (inactive) | 1.47 | -0.857 | -0.909 | -0.045 | -1.58 | -1.83 | -2.42 | -0.837 (inactive) | -0.829 | -0.633 | -0.407 (inactive)
CN(C)c1ccc(C(O)C2C=CC3C(=O)NC(=O)C3N2Nc2ccccn2)cc1 (stereo not given) | -1.5 (inactive) | 0.201 | 0.85 (inactive) | 0.123 (inactive) | -0.693 (inactive) | 0.408 (inactive) | -0.888 | -2.21 (inactive) | -4.43 (inactive) | -4.16 | -0.8 | -0.358 | -0.331 | -0.286 | -0.333 | -1.21 | -0.339 (inactive) | -0.492 | 0.468 | -0.348 (inactive)
CCCN1C(=O)[C@]2(Cc3ccccc31)N=C(c1ccc(OCCCO)cc1)O[C@@H]2c1ccccc1 | -0.753 (inactive) | 0.643 | 30.9 (active) | 25.5 (active) | 3.13 (inactive) | 2.19 (inactive) | 0.117 | -3 (inactive) | -0.843 (inactive) | -1.8 | -1.29 | 1.07 | -1.46 | -1.6 | -4.4 | -0.29 | -0.906 (inactive) | -1.17 | 0.278 | -1.6 (inactive)
COCCOC(=O)N1C(=O)[C@@]2(c3cc(C#CCNC(N)=O)ccc31)[C@H](C(N)=O)[C@H]1C(=O)O[C@H](c3ccccc3)[C@H](c3ccccc3)N1[C@@H]2c1ccccc1OCCO | -0.77 (inactive) | 0.0299 | 6.57 (inactive) | 0.793 (inactive) | 1.18 (inactive) | 0.269 (inactive) | -0.309 | 1.9 (inactive) | 1.37 (inactive) | 0.198 | 0.533 | 0.0371 | -0.362 | -1.24 | 0.458 | -2.02 | -0.278 (inactive) | -0.159 | 0.244 | 0.291 (inactive)
O=C(Cc1ccccc1)[C@H]1C2C=CCCC(c3ccccc3)=C2CN1Cc1ccccc1 (stereo not given in full) | 2.46 (inactive) | -0.151 | 0.567 (inactive) | 0.186 (inactive) | 0.879 (inactive) | 0.06 (inactive) | -0.0984 | -0.534 (inactive) | 0.773 (inactive) | 1.13 | 0.128 | 0.169 | 0.436 | 0.743 | 0.602 | 0.655 | 0.122 (inactive) | -0.196 | 0.584 | 0.807 (inactive)
CCOC(=O)C[C@H]1[C@H](OC(=O)c2ccccc2-c2ccccc2)[C@@H](NC(=O)c2ccc3ccccc3c2)c2cc(OCCCO)ccc2N1C(=O)c1ccccc1 | 0.142 (inactive) | -0.152 | 1.05 (inactive) | 0.844 (inactive) | 0.652 (inactive) | 0.23 (inactive) | -0.0193 | 0.595 (inactive) | 0.89 (inactive) | 1.53 | 0.065 | 0.257 | -0.336 | -0.306 | -0.604 | 0.579 | 0.633 (inactive) | -0.25 | 0.171 | -0.385 (inactive)
[N-]=[N+]=Nc1ccccc1C[C@@]1(C(=O)N2CCOCC2)N=C(c2ccc(OCCCO)cc2)O[C@@H]1c1ccccc1 | 0.345 (inactive) | -0.88 | 28.5 (active) | 23.8 (active) | 3.6 (inactive) | 2.07 (inactive) | -0.0419 | 0.437 (inactive) | 0.265 (inactive) | -1.66 | 0.239 | -0.231 | 1.01 | -1.92 | -2.57 | 1.02 | 0.752 (inactive) | -1.23 | -0.324 | -1.07 (inactive)
Oc1ccc2cc[n+](Cc3cc4c(cc3Br)OCO4)cc2c1 | 1.27 (inactive) | -0.196 | 2.67 (inactive) | 0.864 (inactive) | -0.655 (inactive) | 0.474 (inactive) | 0.122 | -0.546 (inactive) | -0.154 (inactive) | 0.389 | 1.58 | -0.35 | 0.312 | 0.677 | -1.77 | -1.12 | 0.418 (inactive) | -0.123 | 0.313 | -0.585 (inactive)
CC(C)C(CO)N1C(=O)[C@@H]2[C@H]3C(=O)OCC=C[C@H]3OC23C=CCN(c2ccc(Cl)cc2)C(=O)[C@@H]13 (stereo not given in full) | 0.284 (inactive) | -0.0642 | 0.0695 (inactive) | 0.406 (inactive) | 1.06 (inactive) | 0.035 (inactive) | -0.4 | 1.1 (inactive) | 0.164 (inactive) | 1.78 | -0.713 | 0.556 | 0.813 | 1.04 | -0.356 | 0.465 | 0.959 (inactive) | -0.212 | 0.497 | 0.504 (inactive)
CCOC(=O)C[C@H]1[C@H](OC(=O)c2ccc(C(=O)c3ccccc3)cc2)[C@@H](NC(=O)c2ccc(-c3ccccc3)cc2)c2cc(OCCCO)ccc2N1C(=O)Cc1ccc(OC)cc1 | 0.548 (inactive) | 0.344 | 11.8 (active) | 1.62 (inactive) | -0.455 (inactive) | 0.429 (inactive) | 0.53 | -0.44 (inactive) | 0.397 (inactive) | 0.501 | -0.61 | 0.122 | -0.461 | 0.727 | -0.205 | 1.57 | -0.0721 (inactive) | -0.807 | -0.551 | -0.131 (inactive)
CC(CO)N1C(=O)[C@@H]2[C@H]3C(=O)OCC=C[C@H]3OC23C=CCN(Cn2nnc4ccccc42)C(=O)[C@@H]13 (stereo not given in full) | -0.597 (inactive) | -0.147 | 0.638 (inactive) | 0.359 (inactive) | 0.029 (inactive) | 0.0866 (inactive) | -0.0773 | 0.698 (inactive) | 0.672 (inactive) | 1.78 | -0.671 | -0.948 | -0.907 | 0.07 | -0.637 | -1.23 | -0.529 (inactive) | 0.241 | -0.226 | -0.382 (inactive)
